# Key:
# Experiment in all cases: DAPPL (digital affinity profiling via proximity ligation, sequencing); 10 mM Tris-HCl pH 7.5, 50 mM NaCl, 1 mM DTT, 4% glycerol, room temperature, 30 min; GST-TFs on glutathione beads, 16-mer random dsDNA library, 0.1% formaldehyde crosslink after washing; high values mean tight binding
# [1] = molecular target: T1, FEV (Homo sapiens, UniProt Q99581 1-238); settings: protein: recombinant; tags: N-terminal GST; dsDNA, one strand shown
# T1 sequence: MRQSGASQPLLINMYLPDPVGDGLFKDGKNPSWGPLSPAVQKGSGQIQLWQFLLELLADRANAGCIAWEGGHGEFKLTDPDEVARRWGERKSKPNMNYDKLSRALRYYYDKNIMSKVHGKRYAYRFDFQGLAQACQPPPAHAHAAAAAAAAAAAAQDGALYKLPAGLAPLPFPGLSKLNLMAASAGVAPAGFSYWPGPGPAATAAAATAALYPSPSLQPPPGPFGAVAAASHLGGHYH
# How it was run: (§1)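 After expression in yeast as GST fusions, human transcription factors were bound to glutathione beads, DNA-barcoded and mixed with a tag-only sample. The pools were incubated with 200 nmole of a 16-mer random double-stranded DNA library in Tris/NaCl/DTT/glycerol buffer (30 min, room temperature), washed and crosslinked with 0.1% formaldehyde. Proximity ligation with BsaI/T4 ligase ran for 1 h at 37 °C, before PCR amplification and sequencing on an Illumina NextSeq500. Binding signal is a hexamer's read frequency for a factor divided by its frequency for the tag-only sample.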
# [2] = molecular target: ETV5 (Homo sapiens, UniProt P41161 1-510); settings: protein: recombinant; tags: N-terminal GST; dsDNA, one strand shown
# Chain of ETV5 (P41161 whole entry): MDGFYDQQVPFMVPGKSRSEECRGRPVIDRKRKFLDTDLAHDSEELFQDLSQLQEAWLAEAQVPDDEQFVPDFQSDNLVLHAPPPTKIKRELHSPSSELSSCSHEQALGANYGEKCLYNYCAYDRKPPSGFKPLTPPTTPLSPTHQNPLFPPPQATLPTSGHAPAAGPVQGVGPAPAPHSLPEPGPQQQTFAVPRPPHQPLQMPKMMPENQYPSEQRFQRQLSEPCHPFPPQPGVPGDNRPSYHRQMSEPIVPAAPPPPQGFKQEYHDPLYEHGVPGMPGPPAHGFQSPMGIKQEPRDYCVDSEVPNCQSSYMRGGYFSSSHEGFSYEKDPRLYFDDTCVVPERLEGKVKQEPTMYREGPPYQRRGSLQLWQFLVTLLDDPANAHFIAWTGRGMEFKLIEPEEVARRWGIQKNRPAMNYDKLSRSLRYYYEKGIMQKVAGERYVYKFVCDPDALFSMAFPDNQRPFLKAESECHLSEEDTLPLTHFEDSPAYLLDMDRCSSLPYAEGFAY
# How it was run: as §1
# [3] = molecular target: HSF1 (Homo sapiens, UniProt Q00613 1-529); settings: protein: recombinant; tags: N-terminal GST; chain copies: 3; dsDNA, one strand shown
# Chain of HSF1 (Q00613 whole entry): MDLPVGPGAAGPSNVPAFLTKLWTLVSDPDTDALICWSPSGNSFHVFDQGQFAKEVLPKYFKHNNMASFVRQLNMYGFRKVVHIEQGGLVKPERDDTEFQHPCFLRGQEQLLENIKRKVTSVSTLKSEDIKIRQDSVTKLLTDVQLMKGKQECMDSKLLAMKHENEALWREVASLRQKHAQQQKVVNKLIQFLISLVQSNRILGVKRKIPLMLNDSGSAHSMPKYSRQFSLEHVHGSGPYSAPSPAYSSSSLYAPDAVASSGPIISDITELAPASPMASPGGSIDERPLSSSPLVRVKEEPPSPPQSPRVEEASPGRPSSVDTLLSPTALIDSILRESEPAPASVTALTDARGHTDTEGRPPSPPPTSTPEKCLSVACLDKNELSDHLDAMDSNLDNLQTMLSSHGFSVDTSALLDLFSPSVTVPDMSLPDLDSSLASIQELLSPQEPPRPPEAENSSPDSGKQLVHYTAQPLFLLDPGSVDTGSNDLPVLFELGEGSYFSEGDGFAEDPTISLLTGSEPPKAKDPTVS
# How it was run: as §1
# [4] = molecular target: T2, SPIC (Homo sapiens, UniProt Q8N5J4 1-248); settings: protein: recombinant; tags: N-terminal GST; dsDNA, one strand shown
# T2 sequence: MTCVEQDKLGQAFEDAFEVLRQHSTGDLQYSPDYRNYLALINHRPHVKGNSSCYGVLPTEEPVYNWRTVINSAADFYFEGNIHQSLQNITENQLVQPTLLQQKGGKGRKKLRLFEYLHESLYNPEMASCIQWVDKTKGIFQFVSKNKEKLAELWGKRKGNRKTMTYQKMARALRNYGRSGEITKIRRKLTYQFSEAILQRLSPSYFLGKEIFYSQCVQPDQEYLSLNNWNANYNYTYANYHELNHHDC
# How it was run: as §1
# [5] = molecular target: ELF4 (Homo sapiens, UniProt Q99607 1-663); settings: protein: recombinant; tags: N-terminal GST; dsDNA, one strand shown
# Chain of ELF4 (Q99607 whole entry): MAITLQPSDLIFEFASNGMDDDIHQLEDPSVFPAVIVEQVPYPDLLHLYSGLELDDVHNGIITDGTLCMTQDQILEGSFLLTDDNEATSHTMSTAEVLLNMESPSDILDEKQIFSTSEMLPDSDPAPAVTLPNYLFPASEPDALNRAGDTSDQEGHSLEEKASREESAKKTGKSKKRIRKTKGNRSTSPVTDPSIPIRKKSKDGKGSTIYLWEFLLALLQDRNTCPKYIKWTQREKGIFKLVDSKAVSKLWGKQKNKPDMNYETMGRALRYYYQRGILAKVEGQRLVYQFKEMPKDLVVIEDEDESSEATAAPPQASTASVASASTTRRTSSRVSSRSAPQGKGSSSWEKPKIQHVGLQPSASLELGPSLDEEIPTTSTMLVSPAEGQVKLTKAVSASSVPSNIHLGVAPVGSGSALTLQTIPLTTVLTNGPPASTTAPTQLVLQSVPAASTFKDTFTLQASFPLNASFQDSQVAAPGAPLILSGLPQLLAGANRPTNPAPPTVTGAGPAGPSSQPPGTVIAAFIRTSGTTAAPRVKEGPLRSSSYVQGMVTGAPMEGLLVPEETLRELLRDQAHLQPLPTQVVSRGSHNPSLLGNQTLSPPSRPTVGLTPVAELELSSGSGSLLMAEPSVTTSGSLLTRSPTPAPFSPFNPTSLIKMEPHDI
# How it was run: as §1
# [6] = molecular target: T3, ELK4 (Homo sapiens, UniProt P28324-2 1-405); settings: protein: recombinant; tags: N-terminal GST; dsDNA, one strand shown
# T3 sequence: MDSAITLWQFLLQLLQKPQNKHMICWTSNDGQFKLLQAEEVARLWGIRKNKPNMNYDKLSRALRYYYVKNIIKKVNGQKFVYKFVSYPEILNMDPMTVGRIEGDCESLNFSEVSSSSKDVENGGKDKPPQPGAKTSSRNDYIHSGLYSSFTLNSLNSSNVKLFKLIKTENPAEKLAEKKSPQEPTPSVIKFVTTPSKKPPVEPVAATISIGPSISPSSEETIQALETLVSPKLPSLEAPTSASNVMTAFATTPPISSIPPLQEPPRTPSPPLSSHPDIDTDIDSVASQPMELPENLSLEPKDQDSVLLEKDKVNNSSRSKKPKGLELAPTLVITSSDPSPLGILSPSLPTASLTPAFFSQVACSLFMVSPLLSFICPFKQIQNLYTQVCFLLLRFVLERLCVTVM
# How it was run: as §1
# [7] = molecular target: T4, ETV2 (Homo sapiens, UniProt O00321 1-342); settings: protein: recombinant; tags: N-terminal GST; dsDNA, one strand shown
# T4 sequence: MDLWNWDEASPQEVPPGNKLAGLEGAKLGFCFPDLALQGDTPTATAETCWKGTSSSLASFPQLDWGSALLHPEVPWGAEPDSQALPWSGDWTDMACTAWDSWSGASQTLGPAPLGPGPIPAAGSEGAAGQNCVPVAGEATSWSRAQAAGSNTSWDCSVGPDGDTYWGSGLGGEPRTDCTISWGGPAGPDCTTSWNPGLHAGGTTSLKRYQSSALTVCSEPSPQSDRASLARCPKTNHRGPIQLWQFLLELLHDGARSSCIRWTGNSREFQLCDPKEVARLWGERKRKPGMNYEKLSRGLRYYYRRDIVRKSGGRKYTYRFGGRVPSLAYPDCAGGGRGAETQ
# How it was run: as §1
# [8] = molecular target: T5, ELF3 (Homo sapiens, UniProt P78545 1-371); settings: protein: recombinant; tags: N-terminal GST; dsDNA, one strand shown
# T5 sequence: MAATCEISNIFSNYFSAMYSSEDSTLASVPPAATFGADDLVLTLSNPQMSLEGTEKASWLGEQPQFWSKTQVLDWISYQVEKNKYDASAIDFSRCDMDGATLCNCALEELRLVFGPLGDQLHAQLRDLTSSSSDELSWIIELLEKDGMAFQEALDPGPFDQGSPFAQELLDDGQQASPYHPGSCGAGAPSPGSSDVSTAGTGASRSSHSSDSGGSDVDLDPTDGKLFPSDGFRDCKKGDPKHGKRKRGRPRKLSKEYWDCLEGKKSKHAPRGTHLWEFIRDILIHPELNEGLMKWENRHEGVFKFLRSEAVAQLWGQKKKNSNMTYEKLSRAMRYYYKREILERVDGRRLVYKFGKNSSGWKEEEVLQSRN
# How it was run: as §1
# [9] = molecular target: CRX (Homo sapiens, UniProt O43186 1-299); settings: protein: recombinant; tags: N-terminal GST; dsDNA, one strand shown
# Chain of CRX (O43186 whole entry): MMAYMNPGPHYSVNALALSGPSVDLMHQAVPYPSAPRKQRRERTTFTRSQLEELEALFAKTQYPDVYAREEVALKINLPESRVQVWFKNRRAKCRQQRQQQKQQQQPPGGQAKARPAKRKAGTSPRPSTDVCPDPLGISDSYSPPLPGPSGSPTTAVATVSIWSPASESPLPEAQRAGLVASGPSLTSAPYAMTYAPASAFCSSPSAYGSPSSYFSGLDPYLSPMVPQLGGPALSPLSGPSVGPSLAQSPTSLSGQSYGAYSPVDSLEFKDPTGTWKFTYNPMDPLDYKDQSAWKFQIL
# How it was run: as §1
# [10] = molecular target: ETV1 (Homo sapiens, UniProt P50549 1-477); settings: protein: recombinant; tags: N-terminal GST; dsDNA, one strand shown
# Chain of ETV1 (P50549 whole entry): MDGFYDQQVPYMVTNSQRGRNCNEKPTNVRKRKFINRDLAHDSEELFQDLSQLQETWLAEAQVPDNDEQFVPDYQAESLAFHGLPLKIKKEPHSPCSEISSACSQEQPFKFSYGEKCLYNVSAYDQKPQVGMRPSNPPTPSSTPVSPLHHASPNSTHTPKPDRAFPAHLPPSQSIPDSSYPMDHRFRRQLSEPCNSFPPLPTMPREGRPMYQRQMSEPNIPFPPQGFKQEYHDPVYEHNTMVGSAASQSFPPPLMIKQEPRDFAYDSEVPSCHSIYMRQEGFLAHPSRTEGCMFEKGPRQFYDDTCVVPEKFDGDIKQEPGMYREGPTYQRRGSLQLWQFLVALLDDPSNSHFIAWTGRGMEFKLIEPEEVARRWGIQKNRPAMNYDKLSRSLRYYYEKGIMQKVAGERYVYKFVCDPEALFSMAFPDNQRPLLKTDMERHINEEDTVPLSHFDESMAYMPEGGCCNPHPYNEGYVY
# How it was run: as §1
# [11] = molecular target: T6, ERF (Homo sapiens, UniProt P50548 1-548); settings: protein: recombinant; tags: N-terminal GST; dsDNA, one strand shown
# T6 sequence: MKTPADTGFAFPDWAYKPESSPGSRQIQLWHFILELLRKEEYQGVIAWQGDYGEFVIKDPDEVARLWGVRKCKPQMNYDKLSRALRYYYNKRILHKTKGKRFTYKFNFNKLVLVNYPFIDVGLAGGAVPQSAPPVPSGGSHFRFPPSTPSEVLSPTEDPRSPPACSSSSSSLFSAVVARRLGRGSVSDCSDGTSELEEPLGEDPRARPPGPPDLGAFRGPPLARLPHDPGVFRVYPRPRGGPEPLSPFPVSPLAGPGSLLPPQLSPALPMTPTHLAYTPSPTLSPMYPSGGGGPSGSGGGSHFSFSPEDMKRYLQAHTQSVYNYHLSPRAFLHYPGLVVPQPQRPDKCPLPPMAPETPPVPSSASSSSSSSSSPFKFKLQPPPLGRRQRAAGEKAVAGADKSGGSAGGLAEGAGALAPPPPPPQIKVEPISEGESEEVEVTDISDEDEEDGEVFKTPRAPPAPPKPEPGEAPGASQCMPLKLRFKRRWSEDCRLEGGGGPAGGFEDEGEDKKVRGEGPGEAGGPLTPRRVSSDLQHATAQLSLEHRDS
# How it was run: as §1
# [12] = molecular target: T7, ETV3L (Homo sapiens, UniProt Q6ZN32 1-361); settings: protein: recombinant; tags: N-terminal GST; dsDNA, one strand shown
# T7 sequence: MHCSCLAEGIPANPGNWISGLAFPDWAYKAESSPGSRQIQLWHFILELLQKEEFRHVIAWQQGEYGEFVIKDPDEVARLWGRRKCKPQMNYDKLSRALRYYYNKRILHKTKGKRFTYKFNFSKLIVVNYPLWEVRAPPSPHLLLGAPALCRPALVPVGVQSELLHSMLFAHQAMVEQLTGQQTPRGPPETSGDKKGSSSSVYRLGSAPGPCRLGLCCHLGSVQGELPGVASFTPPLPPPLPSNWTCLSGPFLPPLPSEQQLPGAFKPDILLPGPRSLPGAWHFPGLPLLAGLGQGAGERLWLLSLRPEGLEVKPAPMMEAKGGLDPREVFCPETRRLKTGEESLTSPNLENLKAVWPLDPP
# How it was run: as §1
# [13] = molecular target: T8, ETS2 (Homo sapiens, UniProt P15036 1-469); settings: protein: recombinant; tags: N-terminal GST; dsDNA, one strand shown
# T8 sequence: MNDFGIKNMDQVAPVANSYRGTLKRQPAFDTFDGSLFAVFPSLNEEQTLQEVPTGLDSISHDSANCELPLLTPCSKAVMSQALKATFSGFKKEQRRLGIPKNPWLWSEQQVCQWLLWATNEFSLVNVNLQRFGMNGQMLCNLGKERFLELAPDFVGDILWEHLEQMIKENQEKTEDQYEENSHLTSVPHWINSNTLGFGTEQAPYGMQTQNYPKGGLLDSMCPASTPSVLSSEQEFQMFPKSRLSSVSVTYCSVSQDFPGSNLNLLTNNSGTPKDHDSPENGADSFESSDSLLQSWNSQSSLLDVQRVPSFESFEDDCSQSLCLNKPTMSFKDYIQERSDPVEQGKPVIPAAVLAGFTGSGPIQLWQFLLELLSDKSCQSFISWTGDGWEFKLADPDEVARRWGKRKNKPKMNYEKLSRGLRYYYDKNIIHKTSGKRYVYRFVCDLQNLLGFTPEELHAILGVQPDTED
# How it was run: as §1
# [14] = molecular target: T9, SPDEF (Homo sapiens, UniProt O95238 1-335); settings: protein: recombinant; tags: N-terminal GST; dsDNA, one strand shown
# T9 sequence: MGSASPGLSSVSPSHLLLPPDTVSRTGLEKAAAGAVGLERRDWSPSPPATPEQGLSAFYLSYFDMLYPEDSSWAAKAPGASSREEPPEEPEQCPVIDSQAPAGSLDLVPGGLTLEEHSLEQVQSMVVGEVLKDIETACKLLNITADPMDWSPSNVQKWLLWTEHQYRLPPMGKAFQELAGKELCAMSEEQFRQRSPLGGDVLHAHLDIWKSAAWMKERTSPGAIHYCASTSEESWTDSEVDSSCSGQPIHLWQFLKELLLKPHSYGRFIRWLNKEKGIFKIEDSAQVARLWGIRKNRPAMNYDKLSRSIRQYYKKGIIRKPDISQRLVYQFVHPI
# How it was run: as §1
# [15] = molecular target: T10, ETV7 (Homo sapiens, UniProt Q9Y603 1-341); settings: protein: recombinant; tags: N-terminal GST; dsDNA, one strand shown
# T10 sequence: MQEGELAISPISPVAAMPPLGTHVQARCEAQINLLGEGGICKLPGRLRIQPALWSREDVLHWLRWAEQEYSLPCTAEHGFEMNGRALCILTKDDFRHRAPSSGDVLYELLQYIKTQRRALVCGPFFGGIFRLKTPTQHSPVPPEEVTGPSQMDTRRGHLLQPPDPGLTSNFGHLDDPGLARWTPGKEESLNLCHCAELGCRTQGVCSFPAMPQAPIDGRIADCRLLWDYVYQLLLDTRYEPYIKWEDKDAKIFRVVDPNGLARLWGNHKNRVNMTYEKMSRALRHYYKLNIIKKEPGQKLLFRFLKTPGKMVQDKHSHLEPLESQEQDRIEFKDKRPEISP
# How it was run: as §1
# [16] = molecular target: T11, ELF5 (Homo sapiens, UniProt Q9UKW6-2 1-255); settings: protein: recombinant; tags: N-terminal GST; dsDNA, one strand shown
# T11 sequence: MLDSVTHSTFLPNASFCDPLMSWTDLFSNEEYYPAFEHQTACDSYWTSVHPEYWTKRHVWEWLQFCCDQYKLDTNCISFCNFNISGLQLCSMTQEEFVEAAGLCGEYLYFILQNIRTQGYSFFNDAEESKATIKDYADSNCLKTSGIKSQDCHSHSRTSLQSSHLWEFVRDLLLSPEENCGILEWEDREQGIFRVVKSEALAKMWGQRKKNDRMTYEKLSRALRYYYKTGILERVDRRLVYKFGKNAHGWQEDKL
# How it was run: as §1
# [17] = molecular target: T12, ETV3 (Homo sapiens, UniProt P41162-2 1-143); settings: protein: recombinant; tags: N-terminal GST; dsDNA, one strand shown
# T12 sequence: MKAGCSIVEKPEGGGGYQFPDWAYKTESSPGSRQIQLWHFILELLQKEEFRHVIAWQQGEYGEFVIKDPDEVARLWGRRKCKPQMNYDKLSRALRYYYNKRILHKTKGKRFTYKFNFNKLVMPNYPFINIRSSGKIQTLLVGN
# How it was run: as §1
# [18] = molecular target: ETV6 (Homo sapiens, UniProt P41212 1-452); settings: protein: recombinant; tags: N-terminal GST; dsDNA, one strand shown
# Chain of ETV6 (P41212 whole entry): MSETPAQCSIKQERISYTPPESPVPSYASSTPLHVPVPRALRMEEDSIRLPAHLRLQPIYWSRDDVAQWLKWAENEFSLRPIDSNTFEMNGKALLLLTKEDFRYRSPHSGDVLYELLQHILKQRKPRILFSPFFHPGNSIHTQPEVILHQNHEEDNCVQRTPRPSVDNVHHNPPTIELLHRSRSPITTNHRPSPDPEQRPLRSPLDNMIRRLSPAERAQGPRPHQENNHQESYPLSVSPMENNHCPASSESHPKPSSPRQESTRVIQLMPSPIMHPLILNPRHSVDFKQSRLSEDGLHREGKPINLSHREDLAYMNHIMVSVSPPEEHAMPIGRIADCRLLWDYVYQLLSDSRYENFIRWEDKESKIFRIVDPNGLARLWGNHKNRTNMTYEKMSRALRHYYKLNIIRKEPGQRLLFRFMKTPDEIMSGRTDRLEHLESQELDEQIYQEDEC
# How it was run: as §1
sequence,measurement,setting,value
CTAATA,binding signal,[1],"1.16 fold enrichment (6-mer frequency, TF over GST control)"
same,binding signal,[2],"1.21 fold enrichment (6-mer frequency, TF over GST control)"
same,binding signal,[3],"1.55 fold enrichment (6-mer frequency, TF over GST control)"
same,binding signal,[4],"1.29 fold enrichment (6-mer frequency, TF over GST control)"
same,binding signal,[5],"1.18 fold enrichment (6-mer frequency, TF over GST control)"
same,binding signal,[6],"1.1 fold enrichment (6-mer frequency, TF over GST control)"
same,binding signal,[7],"1.24 fold enrichment (6-mer frequency, TF over GST control)"
same,binding signal,[8],"1.16 fold enrichment (6-mer frequency, TF over GST control)"
same,binding signal,[9],"2.09 fold enrichment (6-mer frequency, TF over GST control)"
same,binding signal,[10],"1.22 fold enrichment (6-mer frequency, TF over GST control)"
same,binding signal,[11],"1.27 fold enrichment (6-mer frequency, TF over GST control)"
same,binding signal,[12],"1.2 fold enrichment (6-mer frequency, TF over GST control)"
same,binding signal,[13],"1.18 fold enrichment (6-mer frequency, TF over GST control)"
same,binding signal,[14],"1.25 fold enrichment (6-mer frequency, TF over GST control)"
same,binding signal,[15],"1.24 fold enrichment (6-mer frequency, TF over GST control)"
same,binding signal,[16],"1.08 fold enrichment (6-mer frequency, TF over GST control)"
same,binding signal,[17],"1.06 fold enrichment (6-mer frequency, TF over GST control)"
same,binding signal,[18],"1.13 fold enrichment (6-mer frequency, TF over GST control)"

# From paper PMC7862700, “An all-to-all approach to the identification of sequence-specific readers for epigenetic DNA modifications on cytosine”
